Assay outcomes as filed in PubChem BioAssay.
IDE exosite FP: displaces the probe from the exo-site of human IDE; P14735; purified IDE, FL-6b probe fluorescence polarization; stronger effect = lower value; z-score at 20 µM; hit rate 6.3% among 17,000;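 active means z-score of -3 or lower, meaning strong loss of probe binding signal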;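 further: His-tagged human IDE residues 42-1019 made in E. coli with 30 nM FL-6b probe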
Target sequence (P14735 42-1019 limits assumed): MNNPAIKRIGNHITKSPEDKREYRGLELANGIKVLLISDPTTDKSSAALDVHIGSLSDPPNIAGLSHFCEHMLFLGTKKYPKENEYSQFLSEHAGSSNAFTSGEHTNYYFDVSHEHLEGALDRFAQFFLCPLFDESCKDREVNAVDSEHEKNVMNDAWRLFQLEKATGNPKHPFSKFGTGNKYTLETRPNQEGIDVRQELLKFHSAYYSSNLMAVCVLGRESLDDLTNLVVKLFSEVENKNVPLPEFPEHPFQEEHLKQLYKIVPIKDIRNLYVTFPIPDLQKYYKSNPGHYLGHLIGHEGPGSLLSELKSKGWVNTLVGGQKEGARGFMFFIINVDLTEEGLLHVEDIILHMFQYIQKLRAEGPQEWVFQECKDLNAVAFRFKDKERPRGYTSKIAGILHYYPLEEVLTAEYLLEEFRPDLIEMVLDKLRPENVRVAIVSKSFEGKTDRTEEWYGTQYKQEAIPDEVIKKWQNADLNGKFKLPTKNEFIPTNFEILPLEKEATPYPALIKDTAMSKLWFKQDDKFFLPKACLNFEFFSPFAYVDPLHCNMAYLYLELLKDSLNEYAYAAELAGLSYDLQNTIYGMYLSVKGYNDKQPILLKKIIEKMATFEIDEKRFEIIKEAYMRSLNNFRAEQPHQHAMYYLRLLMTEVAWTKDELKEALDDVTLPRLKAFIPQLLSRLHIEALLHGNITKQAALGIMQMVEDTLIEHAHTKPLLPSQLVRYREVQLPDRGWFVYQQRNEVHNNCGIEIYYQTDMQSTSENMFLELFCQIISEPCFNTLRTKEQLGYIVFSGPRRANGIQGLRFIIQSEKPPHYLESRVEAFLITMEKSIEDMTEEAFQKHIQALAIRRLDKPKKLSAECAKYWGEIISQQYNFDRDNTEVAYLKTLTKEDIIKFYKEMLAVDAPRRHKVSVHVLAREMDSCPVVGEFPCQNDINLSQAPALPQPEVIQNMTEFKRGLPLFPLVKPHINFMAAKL
Large screens that a line does not name were inactive. Shown is part of a subset that was picked to be rich in hits.

CN(C)CC(=O)N1[C@@H](C#N)[C@H](c2ccc(-c3ccccc3F)cc2)[C@@H]1CO	IDE exosite FP -4.5
O=C(Nc1ccc(F)cc1)N1CC(=O)N2[C@H](CO)[C@H](c3ccc(-c4ccccc4)cc3)[C@H]2C1	IDE exosite FP -5.5
C[C@H]1CCCCO[C@H](CN(C)Cc2ccncc2)[C@@H](C)CN([C@@H](C)CO)C(=O)c2cc(NC(=O)Cc3ccccc3)ccc2O1	none
Cc1ccc(CN2CC(=O)N3[C@H](CO)[C@H](c4ccc(Br)cc4)[C@H]3C2)cc1	none
COc1ccc2c3c([nH]c2c1)[C@H](CO)N(Cc1ccccn1)CC31CCN(C(C)=O)CC1	none
CS(=O)(=O)N1CC(=O)N2[C@@H](CO)[C@H](c3ccc(C#Cc4cccc(F)c4)cc3)[C@@H]2C1	none
CN(C)C(=O)c1ccc(-c2ccc(C3[C@H]4CNC[C@@H]3N4S(=O)(=O)c3ccc(F)cc3)cc2)cc1 (stereo not given in full)	none
CN(C)CC(=O)N1CC(=O)N2[C@@H](CO)[C@H](c3ccc(-c4ccc(C#N)cc4)cc3)[C@@H]2C1	none
CCNC(=O)[C@@H]1[C@@H](CO)[C@@H]2Cn3c(ccc(-c4cccc(F)c4)c3=O)[C@@H]2N1C(=O)Cc1cccnc1	none
CN1C(=O)c2cc(NC(=O)NCc3ccccc3)ccc2OC[C@@H]2O[C@H](CC(=O)NCC3CCCCC3)CC[C@@H]21	none
C/C=C/c1ccc([C@H]2[C@@H](C#N)N(c3nc(CC)cs3)[C@H]2CO)cc1	none
CCC(=O)N1[C@H](CN(CC)C(=O)c2ccccc2)[C@@H](c2ccccc2)[C@@H]1CO	none
COc1cccc(-c2ccc([C@@H]3[C@@H](CO)N4C(=O)CN(C(=O)c5ccncc5)C[C@@H]34)cc2)c1	none
COc1cccc(-c2ccc([C@H]3[C@H]4CN(C(=O)c5ccncc5)CC(=O)N4[C@H]3CO)cc2)c1	none
OC[C@@H]1[C@H](c2ccc(-c3ccc(F)cc3)cc2)[C@@H]2CN(Cc3ccncc3)CCCCN12	none
O=C(c1cccnc1)N1CC(=O)N2[C@H](C1)[C@H](c1ccc(-c3cccnc3)cc1)[C@@H]2CO	none
CC(C)C#Cc1ccc([C@H]2[C@@H](CO)N3CCCCN(C(=O)NC(C)C)C[C@@H]23)cc1	none
COc1ccccc1C#Cc1ccc([C@H]2[C@H]3CN(CCC(F)(F)F)CCCCN3[C@H]2CO)cc1	IDE exosite FP -7.2
CN(C)C(=O)c1cccc(-c2ccccc2[C@H]2[C@H](C#N)N(C(=O)C3CCC3)[C@H]2CO)c1	none
COc1ccccc1C#Cc1ccc([C@H]2[C@H](C#N)N(C(=O)C3CC3)[C@H]2CO)cc1	IDE exosite FP -7.6
C[C@@H](O)C#Cc1ccc([C@H]2[C@H]3CN(C(=O)Nc4ccccc4)CCCCN3[C@H]2CO)cc1	none
CCCC#Cc1ccc([C@@H]2[C@H]3CN(Cc4cccnc4)CCCCN3[C@H]2CO)cc1	none
Cc1ccc(-c2ccc([C@@H]3[C@H]4CN(C(=O)CN5CCOCC5)CC(=O)N4[C@H]3CO)cc2)cc1	none
O=C(c1ccccn1)N1CC(=O)N2[C@H](CO)[C@@H](c3ccc(C#CC4CCCC4)cc3)[C@H]2C1	none
COc1ccccc1NC(=O)N1CC(=O)N2[C@H](CO)[C@@H](c3ccc(-c4cccc(C)c4)cc3)[C@H]2C1	none
CN(C)CC(=O)N1[C@H](CO)[C@@H](c2ccc(-c3ccccc3F)cc2)[C@@H]1C#N	IDE exosite FP -3.4
O=C(NC[C@@H]1N[C@@H](CO)[C@@H]1c1ccccc1)C1CC1	none
CCC(=O)N1CC(=O)N2[C@H](CO)[C@H](c3ccc(C#Cc4cccc(F)c4)cc3)[C@@H]2C1	IDE exosite FP -6.96
O=C(C1CCCCC1)N1[C@@H](CO)[C@@H]2c3ccccc3NC[C@@H]21	none
CCCN1C[C@@H](C)[C@@H](OC)CN(C)C(=O)c2ccc(NS(=O)(=O)c3cn(C)cn3)cc2OC[C@@H]1C	none
COc1cccc(C#Cc2ccc([C@H]3[C@@H](CO)N4C(=O)CN(C(=O)Cc5ccccc5)C[C@H]34)cc2)c1	IDE exosite FP -4.64
CCCNC(=O)N1CC(=O)N2[C@H](CO)[C@H](c3ccc(C#CCC4CCCC4)cc3)[C@H]2C1	none
CN(C)C(=O)c1ccc(-c2ccc([C@H]3[C@H]4CN(S(C)(=O)=O)CCCCN4[C@H]3CO)cc2)cc1	none
CC(=O)N(C)C[C@H]1[C@@H](c2ccc(-c3ccccc3F)cc2)[C@@H](CO)N1C(C)=O	none
C/C=C/c1ccc([C@H]2[C@@H](CO)N3C(=O)CN(C(=O)Cc4cccnc4)C[C@@H]23)cc1	none
CCCC#Cc1ccc([C@@H]2[C@@H](CO)N3C(=O)CN(C(=O)Nc4ccccc4)C[C@@H]23)cc1	none
O=C(Nc1cc(F)ccc1F)N1[C@@H]2CNC[C@H]1C2c1ccc(/C=C/c2ccccc2)cc1 (stereo not given in full)	none
COc1ccc2c3c([nH]c2c1)[C@H](CO)N(S(=O)(=O)c1ccc(C)cc1)CC31CCN(C(=O)Cc2cccnc2)CC1	none
O=C(NC[C@@H]1N[C@@H](CO)[C@@H]1c1ccccc1)c1ccccc1F	none
COc1cccc(C#Cc2ccc([C@@H]3[C@H](CO)N4C(=O)CN(C(=O)c5ccccc5)C[C@@H]34)cc2)c1	none
C[C@H]1CCCCO[C@H](CN(C)C(=O)Nc2ccc(C(F)(F)F)cc2)[C@@H](C)CN([C@@H](C)CO)C(=O)c2cc(NS(=O)(=O)c3cn(C)cn3)ccc2O1	none
COCC(=O)N1CC(=O)N2[C@H](CO)[C@H](c3ccc(C#Cc4cccc(OC)c4)cc3)[C@@H]2C1	none
OC[C@H]1[C@H](c2ccc(-c3ccccc3)cc2)[C@H]2CN(Cc3ccccn3)CCCCN21	none
O=C(Nc1ccc(F)cc1)N1CC(=O)N2[C@@H](CO)[C@H](c3ccc(-c4ccccc4)cc3)[C@@H]2C1	none
C[C@H](CO)N1C[C@H](C)[C@H](CN(C)CC2CCCCC2)OCCCC[C@H](C)Oc2ccc(NS(C)(=O)=O)cc2C1=O	none
O=C(C1CCOCC1)N1CC(=O)N2[C@H](C1)[C@@H](c1ccc(C#CC3CCCCC3)cc1)[C@@H]2CO	none
O=C(N[C@H]1CC[C@@H](CCNS(=O)(=O)c2ccc(F)cc2)O[C@H]1CO)C1CCC1	none
COc1cccc(C#Cc2ccc([C@H]3[C@@H](CO)N(C(=O)C4CC4)[C@H]3C#N)cc2)c1	none
O=C(c1cccc(F)c1)N1CCCCN2[C@H](C1)[C@@H](c1ccc(-c3cccnc3)cc1)[C@@H]2CO	none
Cc1ccc(-c2ccc([C@H]3[C@@H](CO)N4C(=O)CN(S(=O)(=O)c5cccc(F)c5)C[C@@H]34)cc2)cc1	none
COc1cccc(C#Cc2ccc([C@H]3[C@@H](CO)N4C(=O)CN(C(=O)c5ccncc5)C[C@H]34)cc2)c1	IDE exosite FP -8.42
CCCNC(=O)N1[C@H](CO)[C@H](c2ccccc2)[C@H]1CNC(=O)C1CC1	none
Cc1cccc(-c2ccc([C@H]3[C@H](CO)N4C(=O)CN(C(=O)CN5CCOCC5)C[C@@H]34)cc2)c1	IDE exosite FP -6.3
Cn1cnc(S(=O)(=O)N2CCCCN3[C@H](CO)[C@H](c4ccc(-c5ccccc5)cc4)[C@H]3C2)c1	none
CN(C)CC(=O)N1[C@H](C#N)[C@H](c2ccc(-c3ccccc3F)cc2)[C@H]1CO	none
O=C(c1cnccn1)N1CC(=O)N2[C@H](CO)[C@H](c3ccc(C#CCC4CCCC4)cc3)[C@H]2C1	none
O=C(Nc1ccccc1)N1CC(=O)N2[C@H](CO)[C@H](c3ccc(-c4ccc(F)cc4)cc3)[C@@H]2C1	none
